Source: PubChem BioAssay (National Center for Advancing Translational Sciences (NCATS))
HPGD inh: HPGD (human) dehydrogenase inhibition; AID 894; Potency, µM, for inactives: at the highest dose activity change, negative = inhibition, usual class: inhibitors; purified HPGD, NADH fluorescence kinetic, PGE2 substrate; 4.3% of 150,000 active; P15428; note: potency is the fitted concentration of half-maximal effect
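20 nM HPGD preincubated 15 min at room temperature with compound in 50 mM Tris-HCl pH 8, 0.01% Tween 20. Started with 1 mM NAD+ and 30 uM prostaglandin E2; NADH fluorescence (360/450 nm) read 5 times over 30-s intervals, last minus first.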
JMJD2E inh: blocks human JMJD2E demethylase activity; JMJD2E catalytic domain, FDH-coupled NADH fluorescence (FDH is formaldehyde dehydrogenase); Potency, µM (titrated, usually from 57.1 µM), for the others: at the top dose activity change, negative = inhibition, most hits filed as inhibitors; 1.6% of 230,000 active;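 note: potency is the fitted concentration of half-maximal effect; 0% = wells with enzyme and -100% = buffer wells without enzyme; nearly all actives have a fitted effect of over 50% in size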
Target sequence (B2RXH2 1-337 limits assumed): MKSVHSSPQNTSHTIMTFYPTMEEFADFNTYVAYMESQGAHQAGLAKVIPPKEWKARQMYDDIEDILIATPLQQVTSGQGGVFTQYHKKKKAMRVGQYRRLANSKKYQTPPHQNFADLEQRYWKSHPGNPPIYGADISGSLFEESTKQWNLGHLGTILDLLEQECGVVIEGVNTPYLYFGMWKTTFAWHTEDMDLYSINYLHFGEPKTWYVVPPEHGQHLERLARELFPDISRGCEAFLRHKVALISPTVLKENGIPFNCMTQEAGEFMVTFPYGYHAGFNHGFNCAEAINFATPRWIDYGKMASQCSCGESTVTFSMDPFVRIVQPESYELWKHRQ
ALDH1A1 block: blocks purified human ALDH1A1 activity; Potency, µM (top dose mostly 75.3 µM), inactives show at the highest dose activity, negative = inhibition, usual class: inhibitors; AID 1030; 7.3% of 220,000 active; Purified ALDH1A1, NADH fluorescence, propionaldehyde substrate;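 note: potency is the fitted concentration of half-maximal effect; plate controls were no enzyme wells and a reference inhibitor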
PNC inhibitor: perinucleolar compartment assembly inhibition; PC3M PTB-GFP, PNC prevalence imaging, 16 h; hits give low values; activity change (PNC), negative = inhibition, % at 10 µM; 3.1% of 140,000 active; AID 2417;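 active = readout at or below -70, meaning at least 70% loss of cells showing the perinucleolar compartment, a nuclear body marking cancer cells; inconclusive = readout between -30 and a set limit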;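 note: plate controls were DMSO wells for no effect and camptothecin positive control wells for full effect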
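Compounds are pinned in duplicate onto adhered PC3M cells stably expressing GFP-tagged PTB and incubated 16 h at 37 C. Cells are then fixed, nuclei stained with Hoechst, and PNC-positive cells counted.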
* marks the source's active call; other numbers are inactive results; [ ] = remark or other dose. Only some compounds are listed: those with a hit (about 11% of all), similar ones and a draw of the others. Unless noted, calls come from the whole dose curve; as a rule, active = well fitted inhibition curve with a large enough effect (not every such curve was filed as active); inconclusive = small, poorly fitted or top-dose-only effect, or another doubt; inactive = no such curve, though single readings can be large or run the other way. Unless noted, % is set by controls: 0 for no effect and ±100 for the full control effect.

Screening CCCc1nnc(SCC(=O)N2CCCC(C)C2)n1CCOC (stereo unspecified) returned JMJD2E inh 0.3% and ALDH1A1 block -0.1%.
For CC(C)(C)c1ccc(C(=O)N2CCC(=O)N(C(CO)Cc3ccccc3)CC2)cc1 (stereo unspecified) the results were HPGD inh inconclusive, JMJD2E inh 0.6%, ALDH1A1 block -6.5% and PNC inhibitor 20.2.
`CCCC(=O)Nc1nc(C)c(-c2csc(Nc3ccc(Cl)cc3)n2)s1` gave HPGD inh -14.4%, JMJD2E inh -12.0%, ALDH1A1 block inconclusive and PNC inhibitor 8.1.
COc1ccc(CCN2C(=S)N(C)C(=O)C2CC(=O)Nc2ccc(OC)cc2)cc1 (stereo unspecified) was read as JMJD2E inh -5.0% and ALDH1A1 block 4.47µM*.
`O=C(CSc1cccc[n+]1[O-])c1ccc(Cl)s1` gave JMJD2E inh 3.7% and ALDH1A1 block 2.0%.
For COC(=O)[C@@]1(Cc2ccc(OC)cc2)[C@H]2c3cc(C(=O)N(C)C)n(Cc4cc(F)c(F)c(F)c4)c3C[C@H]2CN1C(=O)c1ccccc1 the results were HPGD inh -12.1%, JMJD2E inh -12.1% and ALDH1A1 block -1.3%.
Screening CC1CCN(c2c(NCc3ccc(C(=O)NCc4ccco4)cc3)c(=O)c2=O)CC1 returned HPGD inh 11.2µM*, JMJD2E inh -3.0%, ALDH1A1 block 1.8% and PNC inhibitor 54.8.
COc1cc(O)c(C(=O)/C=C/c2ccc(OC)c(O)c2)c(OC)c1 was read as HPGD inh 7.94µM*, JMJD2E inh inconclusive and ALDH1A1 block 14.1µM*.
Cc1cc(C(=O)CSc2nnnn2-c2ccccc2)c(C)n1CCc1ccccc1 was read as HPGD inh -13.5%, JMJD2E inh 4.2%, ALDH1A1 block inconclusive and PNC inhibitor 91.0.
Screening CSc1nc(C)nc(N/C=C(\C#N)S(=O)(=O)c2ccccc2Cl)n1 returned JMJD2E inh 2.3%.
`O=C(O)CCCn1nc(C(F)(F)F)c2c1CCCCC2` gave HPGD inh -15.8%, JMJD2E inh 5.3%, ALDH1A1 block inconclusive and PNC inhibitor -91.6*.
Screening Cc1cc(C)cc(Oc2ccccc2CO)c1 returned JMJD2E inh -5.0% and ALDH1A1 block 1.0%.
CC(C)=C1CCC(C)CC1=O (stereo unspecified) was read as HPGD inh -9.1% and ALDH1A1 block 1.4%.
Screening O=C(CSc1nnc(-c2ccncc2)n1CC1CCCO1)NCc1ccccc1 (stereo unspecified) returned HPGD inh 2.0%, JMJD2E inh 3.8%, ALDH1A1 block -0.7% and PNC inhibitor -17.7.
Screening Cn1nnnc1SC1CC(=O)N(c2ccccc2)C1=O (stereo unspecified) returned JMJD2E inh 0.9% and ALDH1A1 block 1.58µM*.
CCOC(=O)CN1C(=O)S/C(=C/C=C/c2ccc(N(C)C)cc2)C1=O was read as HPGD inh -5.4%, JMJD2E inh -5.3%, ALDH1A1 block 25.1µM* and PNC inhibitor 31.4.
CCn1c(-c2ccccc2)csc1=Nc1ccc(O)cc1 was read as JMJD2E inh 0.0% and ALDH1A1 block inconclusive.
`CCC(=O)OCCNc1cc(Sc2nc3ccccc3s2)c2nonc2c1[N+](=O)[O-]` gave HPGD inh 3.16µM*, JMJD2E inh 1.3%, ALDH1A1 block 8.91µM* and PNC inhibitor 16.0.
CCCOC(=O)c1c(-c2ccc(C)cc2C)csc1NC(=O)C1C2CCC(O2)C1C(=O)O (stereo unspecified) was read as HPGD inh 22.4µM*, JMJD2E inh -4.3%, ALDH1A1 block inconclusive and PNC inhibitor -12.4.
NNc1ccccc1C(F)(F)F was read as JMJD2E inh 2.5% and ALDH1A1 block 17.8µM*.
For COc1cc(/C=N/NC(=O)C2=NNC(=O)C2C)ccc1O (stereo unspecified) the results were JMJD2E inh -13.1%.
`O=C(/C=C/c1ccco1)Nc1ccc(C(=O)N2CCOCC2)cc1` gave HPGD inh 17.8µM*, JMJD2E inh -1.4%, ALDH1A1 block inconclusive and PNC inhibitor 14.3.
CC1=C(C(N)=O)N2C(=O)[C@@H](NC(=O)Cc3ccccc3)C2SC1 (stereo partly specified) was read as HPGD inh -9.6%, JMJD2E inh 2.8% and ALDH1A1 block inconclusive.
`C/C=C1\C(=O)C[C@H]2[C@@H]3CCC4=CC(=O)CC[C@]4(C)[C@H]3CC[C@]12C` gave HPGD inh -4.8% and ALDH1A1 block inconclusive.
`CC(C)c1onc(C(=O)Nc2sc3c(c2C#N)CCC3)c1[N+](=O)[O-]` gave JMJD2E inh -9.1% and ALDH1A1 block 12.6µM*.
For C=CCCCCCCCCC(=O)Nc1ncccn1 the results were JMJD2E inh -3.0%.
